# Screening results: PubChem BioAssay, National Center for Advancing Translational Sciences (NCATS)
# Vif-APOBEC3F blk: inhibitors of Vif-A3F interaction | HeLa A3F-eYFP + Vif (tagged APOBEC3F with the HIV-1 protein that degrades it), YFP fluorescence increase | Potency, µM (titrated, usually from 46.1 µM), without a hit: top-dose activity, negative = active | actives 0.2% (n = 390,000) | AID 602313; note: potency is the fitted concentration of half-maximal effect; % of control where 0% means no effect; nearly all actives have a fitted effect of over 65% in size
#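 HeLa cells stably expressing Vif plus C-terminally eYFP-tagged A3F were seeded, incubated overnight at 37 deg C, dosed with compound, incubated overnight again at 37 deg C. Yellow fluorescence (Ex 488/Em 500-530) reported blocked Vif-mediated A3F-eYFP degradation.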
# PLK1 PBD block: blocks phosphopeptide binding to human PLK1 polo-box domain; P53350; Plk1 PBD binding of FITC phosphopeptide, fluorescence polarization; Potency, µM, for inactives: max response, negative = inhibition, most hits filed as inhibitors; actives 2.8% (n = 360,000); AID 720504; note: potency is the fitted concentration of half-maximal effect; series mostly up to about 57 µM; % is set by controls: 0 for no effect and ±100 for the full control effect; nearly all actives have a fitted effect of over 65% in size
# Target sequence (P53350 whole entry, looked up, the tested form may be a part): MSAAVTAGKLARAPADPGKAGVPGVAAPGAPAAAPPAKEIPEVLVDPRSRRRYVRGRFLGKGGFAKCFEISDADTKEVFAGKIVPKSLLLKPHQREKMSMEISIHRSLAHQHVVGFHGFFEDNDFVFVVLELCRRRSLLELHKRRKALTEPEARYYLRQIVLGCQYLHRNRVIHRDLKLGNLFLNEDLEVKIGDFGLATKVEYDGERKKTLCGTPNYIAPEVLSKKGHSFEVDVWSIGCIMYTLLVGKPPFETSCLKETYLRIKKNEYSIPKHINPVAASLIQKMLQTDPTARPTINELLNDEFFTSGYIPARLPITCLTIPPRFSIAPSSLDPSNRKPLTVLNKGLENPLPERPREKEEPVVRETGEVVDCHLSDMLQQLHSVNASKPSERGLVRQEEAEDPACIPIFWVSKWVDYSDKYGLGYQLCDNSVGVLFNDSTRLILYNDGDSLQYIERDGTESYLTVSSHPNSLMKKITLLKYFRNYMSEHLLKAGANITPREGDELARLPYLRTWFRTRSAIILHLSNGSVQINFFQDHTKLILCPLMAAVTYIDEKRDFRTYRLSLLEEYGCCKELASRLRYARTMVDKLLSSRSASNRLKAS
# TSHR antag: blocks TSH signaling through the human TSH receptor | TSHR-expressing cells, TSH-stimulated cAMP HTRF, 2 h; stronger effect = lower value | actives 0.2% (n = 330,000) | activity change, negative = inhibition, % at 11.5 µM | AID 504810;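 active = activity change below a set negative limit, meaning inhibition stronger than a set level, cut at about -70% in these data; inconclusive = activity change between two set negative limits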; note: % is set by controls: 0 for no effect and ±100 for the full control effect
#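 Cell-based HTRF cAMP assay; TSHR cells + compound, TSH EC80 (4nM final), 2 h, 37 deg C. Lysis with anti-cAMP cryptate and cAMP-d2, 30 min RT, read 665/620 nm.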
# Vif-APOBEC3G blk: inhibitors of Vif-APOBEC3G interaction; Q9HC16; HeLa A3G-eYFP + Vif (tagged APOBEC3G with the HIV-1 protein that degrades it), YFP fluorescence, overnight; actives 0.076% (n = 410,000); Potency, µM (highest dose often 46.1 µM), without a hit: at the top dose activity, negative = active, hits mostly inhibitors; note: potency is the fitted concentration of half-maximal effect; % is set by controls: 0 for no effect and ±100 for the full control effect; nearly all actives have a fitted effect of over 60% in size
#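 HeLa cells stably expressing Vif and C-terminally eYFP-tagged A3G, seeded overnight at 37 deg C, then exposed to compound by pintool overnight at 37 deg C. Rise in yellow fluorescence (Ex 488/Em 500-530, Acumen) marks blocked Vif-driven A3G degradation.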
# VDR inh: vitamin D3 receptor (human) inhibition. Potency, µM, without a hit: max response, negative = inhibition, usual class: inhibitors. P11473. VDR-SRC2-3 peptide fluorescence polarization, 2 h. actives 0.93% (n = 400,000); note: potency is the fitted concentration of half-maximal effect; % is set by controls: 0 for no effect and ±100 for the full control effect
#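 The screen uses fluorescence polarization to detect compounds that interfere with recruitment of the SRC2-3 coactivator peptide to VDR; plates are read after 2 h at room temperature.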
# TbPYK confirm: confirmation of Trypanosoma brucei pyruvate kinase inhibitors; Potency, µM (titrated, usually from 76.9 µM), for the others: top-dose activity change, negative = inhibition, usual class: inhibitors; recombinant TbPYK, Kinase-Glo ATP luminescence; actives 67% (n = 890); shares compounds with PLK1 PBD block; note: potency is the fitted concentration of half-maximal effect; % is set by controls: 0 for no effect and ±100 for the full control effect; nearly all actives have a fitted effect of over 70% in size
# TbPYK ADP-Glo: TbPYK inhibition, orthogonal confirmation; shares compounds with PLK1 PBD block; recombinant TbPYK, ADP-Glo luminescence, 60 min; Potency, µM (titrated, usually from 76.9 µM), for inactives: top-dose activity change, negative = inhibition, most hits filed as inhibitors; actives 62% (n = 890); note: potency is the fitted concentration of half-maximal effect; % is set by controls: 0 for no effect and ±100 for the full control effect; nearly all actives have a fitted effect of over 75% in size
# Active calls of the source: *; ? = inconclusive; nt = no result given. Shown are actives, neighbours in structure and some others; about 3.1% of the full set was active somewhere. Unless noted, calls come from the whole dose curve; as a rule, active = well fitted curve in the direction sought with a large enough effect; inconclusive = small, poorly fitted or top-dose-only effect, or another doubt; inactive = no such curve, though single readings can be large; an effect the other way counts as inactive or inconclusive.
SMILES,Vif-APOBEC3F blk,PLK1 PBD block,TSHR antag,Vif-APOBEC3G blk,VDR inh,TbPYK confirm,TbPYK ADP-Glo
CC(C)C[C@H](NC(=O)[C@H](Cc1ccccc1)NC(=O)CNC(=O)[C@@H](COC(C)(C)C)NC(=O)[C@@H](N)Cc1ccc(O)cc1)C(=O)N[C@H](C(=O)O)[C@@H](C)OC(C)(C)C,nt,nt,nt,nt,6.3%,nt,nt
O=C1NC(=O)C(=Cc2cc3c(cc2[N+](=O)[O-])OCO3)C(=O)N1,-5.7%,13.4µM*,-3.9,0.8%,39.8µM*,8.91µM*,?
Cc1cc(C=C2C(=O)N(C)C(=S)N(C)C2=O)c(C)n1-c1cccnc1,3.9%,2.12µM*,10.2,-6.5%,?,?,?
O=C1NC(=O)C(=Cc2ccc(-c3ccccc3[N+](=O)[O-])o2)C(=O)N1,-17.9%,1.34µM*,-0.7,-8.3%,39.8µM*,?,?
CCCN(CCC)[C@@H]1CCc2c(OC)cccc2[C@@H]1C,nt,nt,nt,nt,-12.2%,nt,nt
CN1C(=O)C(=Cc2ccccc2Oc2ccc(Cl)c(F)c2)C(=O)N(C)C1=O,-6.6%,4.23µM*,4.1,-19.5%,28.2µM*,?,-26.4%
CCN1C[C@]2(COC)CC[C@H](OC)[C@@]34C5C[C@@H]6[C@@H](OC)C[C@@]7(OCO[C@@]7([C@@H](O)C23)[C@@H]14)C5[C@H]6OC (some centres not stated),nt,nt,nt,nt,3.3%,nt,nt
CN1C(=O)NC(=O)/C(=C/c2ccc([N+](=O)[O-])o2)C1=O,-20.1%,4.74µM*,-4.3,-6.2%,70.8µM*,8.91µM*,?
N[C@@H](Cn1ccc(=O)[nH]c1=O)C(=O)O,nt,nt,-12.0,nt,-2.0%,nt,nt
CCCCC/C=C\C/C=C\C/C=C\CCCCC(=O)NCCc1ccc(O)c(O)c1,nt,nt,nt,nt,6.0%,nt,nt
Cc1ccc2cc3cc(C(=O)N4CCC5(CC4)OCCO5)oc3nc2c1,3.2%,-10.7%,15.6,4.3%,12.9%,nt,nt
C[C@]12CC[C@H]3C(=CCc4cc(O)ccc43)[C@@H]1CCC2=O,-1.9%,-17.5%,-14.7,-8.0%,-12.5%,nt,nt
C=CCC1C(=O)NC(=S)NC1=O,-3.1%,29.9µM*,0.4,-1.1%,89.1µM*,0.562µM*,1.78µM*
CCCCCCCCCCCC[N+](C)(C)CCOc1ccccc1,nt,nt,nt,nt,31.7%,nt,nt
COc1ccc(OC(=O)N(C)C[C@@H]2OCc3ccccc3-c3c(n(C)c4ccccc34)C(=O)N([C@H](C)CO)C[C@@H]2C)cc1,-5.3%,-13.5%,nt,-7.9%,nt,nt,nt
CN(C)c1ccc(C=C2C(=O)NC(=O)NC2=O)cc1[N+](=O)[O-],12.9%,7.52µM*,13.5,-0.5%,-27.6%,15.8µM*,31.6µM*
Cc1cccc(N2C(=O)NC(=O)/C(=C/c3cc4c(cc3[N+](=O)[O-])OCO4)C2=O)c1,?,5.32µM*,-6.4,-6.7%,?,20µM*,?
O=C1NC(=O)N(Cc2ccccc2)C(=O)/C1=C\c1ccco1,-34.9%,2.12µM*,3.4,-13.8%,-3.0%,31.6µM*,?
COc1ccc(S(=O)(=O)N(C)C[C@H]2OCCCC[C@H](C)Oc3ccc(N(C)C)cc3C(=O)N([C@H](C)CO)C[C@@H]2C)cc1,4.6%,-12.3%,nt,-5.3%,nt,11.2µM*,?
CCOC(=O)c1c(/N=C/C2C(=O)NC(=S)NC2=O)sc2c1CCC2,?,22.6%,-4.8,?,?,?,?
O=C(N[C@@H]1CN2CCC1CC2)c1cc(Cl)cc2[nH]cnc12,nt,nt,nt,nt,12.7%,nt,nt
CNS(=O)(=O)c1ccc(-c2ccc(C=C3C(=O)NC(=O)NC3=O)o2)cc1,4.3%,2.12µM*,-9.4,-1.4%,44.7µM*,2.82µM*,10µM*
CN1C(=O)C(=Cc2ccc(-c3cccc(Cl)c3)o2)C(=O)N(C)C1=O,nt,nt,-2.1,nt,nt,nt,nt
COC(=O)C1=C(C(=O)OC)C2OC1c1cc3ccccc3cc12,9.4%,2.99µM*,nt,-13.5%,8.91µM*,10µM*,12.6µM*
Cc1cc(C)n2nc(SC(C)C(=O)N3CCC4(CC3)OCCO4)nc2n1 (configuration not stated),0.3%,-1.2%,11.9,-2.5%,-7.7%,6.2%,-2.0%
O=C1NC(=O)C(=Cc2ccccc2[N+](=O)[O-])C(=O)N1,4.1%,11.9µM*,nt,1.4%,?,8.91µM*,28.2µM*
